# Screening results deposited in PubChem by NMMLSC.
# RGS4-Gao reg: human RGS4-Galphao interaction regulation; P09471; Multiplexed bead flow cytometry, RGS4-Galphao binding; actives lie on both sides; binding response (% of control), % at 10 µM; 0.33% of 220,000 active; in the data active = binding response below about 49% or above about 150%; inactive = in between;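 note: fluorescent Galphao activated with aluminum fluoride binding bead-coupled RGS4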
# Target sequence (P09471 whole entry, looked up): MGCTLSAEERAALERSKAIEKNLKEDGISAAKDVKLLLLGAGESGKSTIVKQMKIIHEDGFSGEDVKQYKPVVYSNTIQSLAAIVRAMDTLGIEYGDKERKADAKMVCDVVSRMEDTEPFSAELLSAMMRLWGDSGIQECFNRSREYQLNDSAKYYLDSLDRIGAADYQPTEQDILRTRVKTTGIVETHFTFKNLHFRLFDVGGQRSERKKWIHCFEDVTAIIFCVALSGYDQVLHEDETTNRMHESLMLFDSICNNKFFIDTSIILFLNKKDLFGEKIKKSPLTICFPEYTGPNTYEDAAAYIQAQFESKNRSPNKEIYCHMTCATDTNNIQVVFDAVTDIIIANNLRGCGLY
# GSH bead fluor: compound fluoresces at 488/530 nm on GSH beads; GSH beads flow cytometry, compound fluorescence 488/530 nm; hits give high values; fluorescence (KMESF) at 10 µM; 0.25% of 190,000 active; AID 1776; in the data active = fluorescence above about 89;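 note: glutathione beads carrying GST-tagged Bcl family fusion proteins plus one bare bead set; values are compound well signal with DMSO vehicle wells as background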
# Avidin fluor: avidin bead compound fluorescence profile | Avidin beads, compound fluorescence 488/530 nm, flow cytometry; hits give high values | fluorescence (KMESF) at 10 µM | 0.38% of 220,000 active | AID 1775; in the data active = fluorescence above about 47
# RGS8-Gao reg: regulators of human RGS8-Galphao interaction. P09471. response (percent of control binding), % at 10 µM. multiplexed bead flow cytometry, RGS8-Galphao binding; actives lie on both sides. 0.34% of 220,000 active. AID 1423; in the data active = response below about 60% or above about 140%; inactive = in between;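 note: Galphao activated as the GDP aluminium fluoride complex binding bead-coupled RGS8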
# RGS16-Gao: modulates binding between human RGS16 and Galphao. 0.38% of 220,000 active. bead-based flow cytometry RGS16-Galphao binding, fluorescence; actives lie on both sides. O15492+P09471. binding response (% of control), % at 10 µM; call rule not given here;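 note: Galphao activated by GDP with aluminum fluoride before binding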
# Target sequence (O15492 whole entry, looked up): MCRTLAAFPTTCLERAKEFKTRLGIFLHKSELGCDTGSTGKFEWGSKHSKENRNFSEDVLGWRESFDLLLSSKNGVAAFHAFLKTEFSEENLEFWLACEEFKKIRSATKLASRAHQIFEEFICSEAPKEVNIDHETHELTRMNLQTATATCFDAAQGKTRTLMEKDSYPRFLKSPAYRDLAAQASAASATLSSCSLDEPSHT
# Target sequence (P09471 whole entry, looked up): as the sequence (P09471 whole entry, looked up) above
# RGS7-Gao: modulates binding of RGS7 to human Galphao | AID 1439 | binding response (% of control), % at 10 µM | Multiplexed bead flow cytometry; actives lie on both sides | 0.35% of 220,000 active; in the data active = binding response below about 49% or above about 150%; inconclusive = no clear call, values can overlap the other calls; inactive = in between;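 note: fluorescent Galphao held in activated GDP-AlF4 state binding bead-coupled RGS7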
# * hit, by the source's call; ? = inconclusive; nt = no result shown. The list is not random: actives were taken first. Their share in the collection is about 1.2%.
SMILES,RGS4-Gao reg,GSH bead fluor,Avidin fluor,RGS8-Gao reg,RGS16-Gao,RGS7-Gao
O=S(=O)(N/N=C/c1ccc(F)cc1)c1ccccc1,98.0,13,6,103.0,104.1,102.0
Cc1nc2ccccn2c1-c1nnco1,104.1,12,47*,101.4,104.1,106.0
Cc1ccc(NC2=C/C(=N/S(=O)(=O)c3cccs3)c3ccccc3C2=O)cc1C,100.5,14,3,100.2,96.0,98.8
CN(CCc1cnn(C)c1)Cc1nc(CC2CC2)no1,95.2,13,0,98.0,98.1,94.8
Cc1c(NS(=O)(=O)N2CCCC2)c(=O)n(-c2ccccc2)n1C,97.3,48,7,101.3,95.6,102.1
COc1cc(OC)c(OC)cc1/C=N/N(C)c1ccccc1,148.3,33,54*,107.5,147.6,133.9
CCCc1cc(=O)[nH]c(SCC(=O)Nc2cc(C)on2)n1,99.7,8,23,100.5,101.6,98.3
Cc1cc2oc(=O)cc(Cn3ccnc3)c2cc1C,102.6,273*,8,98.5,102.5,96.5
Cc1ccnc(NS(=O)(=O)c2ccc(N3C(=O)Nc4ccccc4N3O)cc2)c1,104.7,12,9,102.1,104.3,100.9
CC(C)(C)NC(=O)c1cccc(NC(=O)c2ccco2)c1,97.6,99*,4,89.5,79.7,95.0
CCOC(=O)Nc1c(C(=O)OC)[nH]c2cccc(OC)c12,121.7,28,57*,102.6,124.6,120.4
Cc1cccc(Cn2c(=O)c3c(nc4n3CCN4Cc3ccco3)n(C)c2=O)c1,100.7,23,56*,102.1,102.2,110.0
COc1ccc(-c2cc(-c3ccccc3)nc(SCC(=O)Nc3nccs3)c2C#N)cc1,110.2,14,56*,105.0,121.5,112.8
CC1(C)CC(=O)C(C2C3=C(CC(C)(C)CC3=O)OC3=C2C(=O)CC(C)(C)C3)=C(O)C1,98.9,nt,8,99.3,98.6,?
CCCCSc1nc2c(cnn2-c2ccccc2)c(=O)n1N,101.2,17,61*,100.5,101.5,129.0
COC(=O)C(Cc1cnc(Cl)s1)(C(=O)OC)c1ccc([N+](=O)[O-])cc1[N+](=O)[O-],99.2,272*,7,104.0,116.7,101.7
CCOC(=O)/C=C1\SCC(=O)N1Cc1nnc(-c2ccccc2Br)o1,97.9,22,50*,97.9,97.6,101.2
COc1ccccc1-c1nc2ccccc2c(=O)n1NC(=O)c1cccs1,103.1,108*,14,102.7,98.2,100.2
O=C1C(CSCc2ccccc2)NC(=S)N1c1ccccc1 (stereo not drawn),127.8,nt,21,100.9,118.8,?
Cc1cccc(NC(=O)CCN2CCOCC2)c1,100.7,8,18,101.2,96.8,96.9
O=c1[nH]c2ccsc2c(=O)n1CCO,87.1,nt,6,91.8,85.3,?
O=C(Cc1n[nH]c(=O)c2ccccc12)OCC(=O)c1ccc2c(c1)OCCO2,101.6,14,12,104.4,114.0,104.9
Cc1ccc(NC(=O)CN2C(=O)N/C(=C/c3cccn3-c3ccc(C(=O)O)cc3)C2=O)cc1,25.8*,4,-5,28.2*,7.4,-12.7*
CCCS(=O)(=O)NCCc1cc2ccc(C)cc2[nH]c1=O,95.7,88*,5,98.8,97.7,102.1
N#Cc1c(-c2ccc(Cl)cc2)ccn2nc(C3CCCCC3)nc12,105.2,262*,7,102.9,101.0,104.7
SMILES,RGS4-Gao reg,GSH bead fluor,Avidin fluor,RGS8-Gao reg,RGS16-Gao,RGS7-Gao
Cc1nn(C(C)C(=O)N2CCN(c3ccccn3)CC2)c(=O)c2cc3occc3n12 (stereo not drawn),107.2,18,47*,106.3,125.5,110.2
CC(Sc1ccccc1)C(=O)NN=C1CCN(C)CC1 (stereo not drawn),102.6,24,6,99.9,92.5,109.2
COc1ccc(Nc2nc(N)c([N+](=O)[O-])c(NCc3ccccc3)n2)cc1,128.3,nt,56*,101.5,120.3,?
c1csc(CSc2nc3ccccc3s2)c1,98.7,276*,7,99.8,102.5,99.9
Cc1ccsc1C(=O)OC1CCOC1=O (stereo not drawn),93.5,271*,7,95.5,96.8,89.4
NC(=O)CC(NC(=O)c1cccc(Br)c1)c1ccc(NCCN2CCOCC2)c([N+](=O)[O-])c1 (stereo not drawn),98.5,nt,10,98.1,99.2,?
COc1ccc(CN(C)CC(=O)NC2CCCc3ccccc32)cc1OC (stereo not drawn),103.4,13,8,102.9,102.6,104.1
CC(=O)/C(CN1CCCCC1)=N\O,110.0,13,85*,100.7,103.3,135.7
CCOC(=O)c1ccc(NC(=O)Cn2c(-c3nonc3N)nc3ccccc32)cc1,101.3,9,18,109.0,127.7,104.5
CC/C(C)=N/Nc1nc(-c2cc3cccc(OC)c3oc2=O)cs1,97.8,nt,6,100.6,101.3,?
O=C(Cc1cccs1)N(CC1CCCO1)C1(C(=O)NC2CCCC2)CCCCC1 (stereo not drawn),102.1,11,10,103.2,99.9,98.8
Cc1onc(-c2ccccc2Cl)c1C(=O)OCC(=O)Nc1ccc2c(c1)OCO2,104.1,263*,7,104.9,103.0,105.3
CN(C)CCNC(=S)Nc1cccc(Cl)c1,21.7*,19,-2,12.0*,0.9*,14.5*
CC(Oc1ccccc1)C(=O)OCC(=O)NC(=O)NCc1ccco1 (stereo not drawn),106.4,267*,6,105.5,121.7,102.1
CC(=O)c1ccc(NS(=O)(=O)c2c(C)cc(C)cc2C)cc1,95.3,14,11,104.0,116.0,93.2
Cc1ccc(-c2nn(-c3ccccc3)cc2NC(=O)CCl)cc1,100.3,11,13,105.4,100.3,?
CC(C)NC(=O)C(=O)NNC(=O)C12CC3CC(CC(C3)C1)C2,82.3,109*,7,88.8,72.5,100.6
CCOC(=O)Cc1csc(NC(=O)NC2(C(F)(F)F)Oc3ccc(Cl)cc3O2)n1 (stereo not drawn),95.2,251*,6,97.0,93.3,93.6
O=C(Nc1ccc(Cl)cc1)NC1CCS(=O)(=O)C1 (stereo not drawn),106.0,14,16,113.8,179.9,108.7
O=C(O)CN1CCCCC1,98.7,13,11,98.8,100.3,96.8
Cc1nc2cc(C(=O)OCC(=O)Nc3cccc(Cl)c3)ccc2n1-c1ccccc1,99.5,11,11,99.5,99.0,99.6
O=P(CCCCCCCCCP(=O)(c1ccccc1)c1ccccc1)(c1ccccc1)c1ccccc1,98.6,31,8,95.1,96.6,94.4
O=C(c1ccco1)N1CCN(C(c2ccc(F)cc2)c2nnnn2Cc2cccs2)CC1 (stereo not drawn),106.5,260*,7,110.6,126.7,100.9
O=C(O)COc1ccccc1/C=N/NC(=O)CSc1nnc(-c2ccc(Cl)cc2)n1C1CCCCC1,102.5,nt,8,100.0,99.9,?
